{"source": "ChEMBL document CHEMBL2218924", "about": "“A broad activity screen in support of a chemogenomic map for kinase signalling research and drug discovery” (Biochem J, 2013)"}
{"target": "T1, Serine/threonine-protein kinase BRSK2 (Homo sapiens) (UniProt Q8IWQ3)", "T1 sequence (whole entry)": "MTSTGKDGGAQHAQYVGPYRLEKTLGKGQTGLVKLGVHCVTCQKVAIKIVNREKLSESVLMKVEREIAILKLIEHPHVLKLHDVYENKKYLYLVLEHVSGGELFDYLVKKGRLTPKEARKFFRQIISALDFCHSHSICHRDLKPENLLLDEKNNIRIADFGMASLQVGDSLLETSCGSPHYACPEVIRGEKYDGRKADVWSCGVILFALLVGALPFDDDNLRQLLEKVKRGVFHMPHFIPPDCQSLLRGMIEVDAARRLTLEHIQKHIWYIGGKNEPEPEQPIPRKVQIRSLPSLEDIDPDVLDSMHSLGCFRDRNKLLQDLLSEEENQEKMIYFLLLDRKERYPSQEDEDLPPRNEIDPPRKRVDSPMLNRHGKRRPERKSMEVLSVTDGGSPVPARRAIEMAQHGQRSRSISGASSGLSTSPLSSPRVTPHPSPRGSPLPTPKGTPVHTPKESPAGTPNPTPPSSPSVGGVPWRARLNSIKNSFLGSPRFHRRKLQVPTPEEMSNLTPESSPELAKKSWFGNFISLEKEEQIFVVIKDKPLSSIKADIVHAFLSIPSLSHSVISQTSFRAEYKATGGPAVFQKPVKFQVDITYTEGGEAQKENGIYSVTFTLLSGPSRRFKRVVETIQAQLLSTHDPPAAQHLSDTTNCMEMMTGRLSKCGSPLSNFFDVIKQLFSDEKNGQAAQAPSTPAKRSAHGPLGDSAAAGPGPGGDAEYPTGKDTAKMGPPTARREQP", "conditions": "at 10 µM", "units": {"residual activity": "%"}}
{"smiles": "CC[n+]1c(/C=C/N(C)c2ccccc2)n(-c2ccccc2)c2ccc(-c3nc4ccccc4s3)cc21", "residual activity": 129}
{"smiles": "CCC(=O)Nc1ccc2ncnc(Nc3cccc(Br)c3)c2c1", "residual activity": 63}
{"smiles": "COc1cc2ncnc(Nc3ccc(O)c(Br)c3)c2cc1OC", "residual activity": 34}
{"smiles": "O=C1NC(=O)c2c1c1c3ccccc3[nH]c1c1[nH]c3cc(Br)ccc3c21", "residual activity": 32}
{"smiles": "Nc1ccc2ncnc(NCCc3ccc(Oc4ccccc4)cc3)c2c1", "residual activity": 99}
{"smiles": "Cc1cc(Nc2nc(-c3ccccc3)nc3ccccc23)n[nH]1", "residual activity": 7}
{"smiles": "c1ccc(-c2n[nH]c3c2oc2ccccc23)cc1", "residual activity": 73}
{"smiles": "CN(C)CCCn1cc(C2=C(c3c[nH]c4ccccc34)C(=O)NC2=O)c2ccccc21", "residual activity": 22}
{"smiles": "Oc1c2ccccc2c2c3c(cccc13)N=N2", "residual activity": 9}
{"smiles": "CCN(CC)C(=O)c1ccc(Nc2nc(OCC3CCCCC3)c3nc[nH]c3n2)cc1", "residual activity": 20}
{"smiles": "N#Cc1cnc2cnc(NCc3cccnc3)cc2c1Nc1ccc(F)c(Cl)c1", "residual activity": 94}
{"smiles": "Nc1nc(Nc2ccc(S(N)(=O)=O)cc2)nn1C(=S)Nc1c(F)cccc1F", "residual activity": 1}
{"smiles": "Oc1ccc(Nc2nc(-c3ccc(Cl)cc3)cs2)cc1", "residual activity": 126}
{"smiles": "CNc1cc2c(Nc3cccc(Br)c3)ncnc2cn1", "residual activity": 26}
{"smiles": "COc1cc2ncnc(Nc3ccc(Oc4ccccc4)cc3)c2cc1OC", "residual activity": 102}
{"smiles": "C[C@@H](N)[C@H]1CC[C@H](C(=O)Nc2ccncc2)CC1", "residual activity": 82}
{"smiles": "O=C(O)c1ccc2c3c1cccc3c(=O)n1c3ccccc3nc21", "residual activity": 41}
{"smiles": "Cc1nc2cc3nc(-c4cccs4)cnc3cc2n1C", "residual activity": 105}
{"smiles": "N#C/C(=C(\\N)Sc1ccc(N)cc1)c1ccccc1C(F)(F)F", "residual activity": 103}
{"smiles": "c1ccc2c(-c3ccncc3)c[nH]c2c1", "residual activity": 61}
{"smiles": "COc1cc2ncnc(Nc3ccc(NC(=O)c4ccccc4)cc3)c2cc1OC", "residual activity": 99}
{"smiles": "COc1cc2ncc(-c3ccccc3)nc2cc1OC", "residual activity": 67}
{"smiles": "CC#CC(=O)Nc1cc2c(Nc3ccc(F)c(Cl)c3)ncnc2cn1", "residual activity": 100}
{"smiles": "Cc1nc(-c2ccccc2)c(-c2ccncc2)o1", "residual activity": 96}
{"smiles": "Ic1cccc(CSc2nnc(-c3ccncc3)o2)c1", "residual activity": 97}
{"smiles": "O=C1Nc2ccc(Br)cc2/C1=C\\c1cc2c([nH]1)CCCC2", "residual activity": 113}
{"smiles": "Cc1cncc2cccc(S(=O)(=O)N3CCCN(C(=O)CN)C[C@H]3C)c12", "residual activity": 33}
{"smiles": "COc1ccc(OC)c2c(=S)c3ccccc3[nH]c12", "residual activity": 89}
{"smiles": "Cc1cc2ncc(-c3ccccc3)nc2cc1C", "residual activity": 97}
{"smiles": "O=C(Nc1cccc(Nc2cc(Nc3cccc(C(F)(F)F)c3)ncn2)c1)C1CC1", "residual activity": 47}
{"smiles": "N#CCCc1ccc2c(c1)-c1[nH]c3ccc([N+](=O)[O-])cc3c1CC(=O)N2", "residual activity": 13}
{"target": "T2, Cyclin-dependent kinase 1/cyclin B1 (Homo sapiens) (UniProt P06493+P14635)", "T2 sequence (P06493 whole entry, looked up)": "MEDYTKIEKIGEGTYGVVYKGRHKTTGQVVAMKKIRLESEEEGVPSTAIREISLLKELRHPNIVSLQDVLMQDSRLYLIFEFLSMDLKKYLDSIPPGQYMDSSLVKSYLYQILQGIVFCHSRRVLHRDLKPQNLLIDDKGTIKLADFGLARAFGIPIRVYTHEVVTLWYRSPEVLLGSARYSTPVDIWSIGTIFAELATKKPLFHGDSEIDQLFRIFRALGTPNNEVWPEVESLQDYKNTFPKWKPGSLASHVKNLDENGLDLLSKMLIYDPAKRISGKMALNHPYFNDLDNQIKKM", "T2 sequence (P14635 whole entry, looked up)": "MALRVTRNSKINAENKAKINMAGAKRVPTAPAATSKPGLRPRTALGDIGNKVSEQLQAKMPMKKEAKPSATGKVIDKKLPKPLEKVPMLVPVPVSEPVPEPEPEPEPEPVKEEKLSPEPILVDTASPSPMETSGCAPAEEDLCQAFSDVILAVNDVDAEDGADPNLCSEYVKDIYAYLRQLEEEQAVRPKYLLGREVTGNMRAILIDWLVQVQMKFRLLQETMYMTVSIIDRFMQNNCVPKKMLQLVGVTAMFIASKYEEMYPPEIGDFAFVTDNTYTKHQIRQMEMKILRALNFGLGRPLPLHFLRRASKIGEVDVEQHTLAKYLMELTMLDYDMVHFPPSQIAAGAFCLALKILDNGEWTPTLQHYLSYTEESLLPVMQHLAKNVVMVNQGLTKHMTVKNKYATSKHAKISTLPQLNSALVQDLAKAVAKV", "conditions": "at 1 µM", "units": {"residual activity": "%"}}
{"smiles": "CC[n+]1c(/C=C/N(C)c2ccccc2)n(-c2ccccc2)c2ccc(-c3nc4ccccc4s3)cc21", "residual activity": 111}
{"smiles": "CCC(=O)Nc1ccc2ncnc(Nc3cccc(Br)c3)c2c1", "residual activity": 114}
{"smiles": "COc1cc2ncnc(Nc3ccc(O)c(Br)c3)c2cc1OC", "residual activity": 100}
{"smiles": "O=C1NC(=O)c2c1c1c3ccccc3[nH]c1c1[nH]c3cc(Br)ccc3c21", "residual activity": 92}
{"smiles": "Nc1ccc2ncnc(NCCc3ccc(Oc4ccccc4)cc3)c2c1", "residual activity": 99}
{"smiles": "Cc1cc(Nc2nc(-c3ccccc3)nc3ccccc23)n[nH]1", "residual activity": 97}
{"smiles": "c1ccc(-c2n[nH]c3c2oc2ccccc23)cc1", "residual activity": 94}
{"smiles": "CN(C)CCCn1cc(C2=C(c3c[nH]c4ccccc34)C(=O)NC2=O)c2ccccc21", "residual activity": 102}
{"smiles": "Oc1c2ccccc2c2c3c(cccc13)N=N2", "residual activity": 52}
{"smiles": "CC(=O)c1ccc(N2CCOCC2)cc1O", "residual activity": 104}
{"smiles": "N#Cc1cnc2cnc(NCc3cccnc3)cc2c1Nc1ccc(F)c(Cl)c1", "residual activity": 9}
{"smiles": "Nc1nc(Nc2ccc(S(N)(=O)=O)cc2)nn1C(=S)Nc1c(F)cccc1F", "residual activity": 0}
{"smiles": "Oc1ccc(Nc2nc(-c3ccc(Cl)cc3)cs2)cc1", "residual activity": 111}
{"smiles": "CNc1cc2c(Nc3cccc(Br)c3)ncnc2cn1", "residual activity": 111}
{"smiles": "COc1cc2ncnc(Nc3ccc(Oc4ccccc4)cc3)c2cc1OC", "residual activity": 99}
{"smiles": "O=C(O)c1ccc2c3c1cccc3c(=O)n1c3ccccc3nc21", "residual activity": 62}
{"smiles": "Cc1nc2cc3nc(-c4cccs4)cnc3cc2n1C", "residual activity": 109}
{"smiles": "N#C/C(=C(\\N)Sc1ccc(N)cc1)c1ccccc1C(F)(F)F", "residual activity": 104}
{"smiles": "CC#CC(=O)Nc1cc2c(Nc3ccc(F)c(Cl)c3)ncnc2cn1", "residual activity": 107}
{"smiles": "Cc1nc(-c2ccccc2)c(-c2ccncc2)o1", "residual activity": 104}
{"smiles": "Ic1cccc(CSc2nnc(-c3ccncc3)o2)c1", "residual activity": 18}
{"smiles": "O=C1Nc2ccc(Br)cc2/C1=C\\c1cc2c([nH]1)CCCC2", "residual activity": 110}
{"smiles": "COc1ccc(OC)c2c(=S)c3ccccc3[nH]c12", "residual activity": 100}
{"smiles": "Cc1cc2ncc(-c3ccccc3)nc2cc1C", "residual activity": 104}
{"smiles": "O=C(Nc1cccc(Nc2cc(Nc3cccc(C(F)(F)F)c3)ncn2)c1)C1CC1", "residual activity": 92}
{"smiles": "N#CCCc1ccc2c(c1)-c1[nH]c3ccc([N+](=O)[O-])cc3c1CC(=O)N2", "residual activity": 3}
{"target": "T2, Cyclin-dependent kinase 1/cyclin B1 (Homo sapiens)", "conditions": "at 10 µM", "units": {"residual activity": "%"}}
{"smiles": "CC[n+]1c(/C=C/N(C)c2ccccc2)n(-c2ccccc2)c2ccc(-c3nc4ccccc4s3)cc21", "residual activity": 91}
{"smiles": "CCC(=O)Nc1ccc2ncnc(Nc3cccc(Br)c3)c2c1", "residual activity": 107}
{"smiles": "COc1cc2ncnc(Nc3ccc(O)c(Br)c3)c2cc1OC", "residual activity": 68}
{"smiles": "O=C1NC(=O)c2c1c1c3ccccc3[nH]c1c1[nH]c3cc(Br)ccc3c21", "residual activity": 74}
{"smiles": "Nc1ccc2ncnc(NCCc3ccc(Oc4ccccc4)cc3)c2c1", "residual activity": 95}
{"smiles": "Cc1cc(Nc2nc(-c3ccccc3)nc3ccccc23)n[nH]1", "residual activity": 68}
{"smiles": "c1ccc(-c2n[nH]c3c2oc2ccccc23)cc1", "residual activity": 75}
{"smiles": "CN(C)CCCn1cc(C2=C(c3c[nH]c4ccccc34)C(=O)NC2=O)c2ccccc21", "residual activity": 40}
{"smiles": "Oc1c2ccccc2c2c3c(cccc13)N=N2", "residual activity": 35}
{"smiles": "CC(=O)c1ccc(N2CCOCC2)cc1O", "residual activity": 100}
{"smiles": "CCN(CC)C(=O)c1ccc(Nc2nc(OCC3CCCCC3)c3nc[nH]c3n2)cc1", "residual activity": 26}
{"smiles": "N#Cc1cnc2cnc(NCc3cccnc3)cc2c1Nc1ccc(F)c(Cl)c1", "residual activity": 8}
{"smiles": "Nc1nc(Nc2ccc(S(N)(=O)=O)cc2)nn1C(=S)Nc1c(F)cccc1F", "residual activity": -1}
{"smiles": "Oc1ccc(Nc2nc(-c3ccc(Cl)cc3)cs2)cc1", "residual activity": 84}
{"smiles": "CNc1cc2c(Nc3cccc(Br)c3)ncnc2cn1", "residual activity": 99}
{"smiles": "COc1cc2ncnc(Nc3ccc(Oc4ccccc4)cc3)c2cc1OC", "residual activity": 102}
{"smiles": "C[C@@H](N)[C@H]1CC[C@H](C(=O)Nc2ccncc2)CC1", "residual activity": 85}
{"smiles": "O=C(O)c1ccc2c3c1cccc3c(=O)n1c3ccccc3nc21", "residual activity": 15}
{"smiles": "Cc1nc2cc3nc(-c4cccs4)cnc3cc2n1C", "residual activity": 79}
{"smiles": "N#C/C(=C(\\N)Sc1ccc(N)cc1)c1ccccc1C(F)(F)F", "residual activity": 96}
{"smiles": "COc1cc2ncnc(Nc3ccc(NC(=O)c4ccccc4)cc3)c2cc1OC", "residual activity": 101}
{"smiles": "CC#CC(=O)Nc1cc2c(Nc3ccc(F)c(Cl)c3)ncnc2cn1", "residual activity": 94}
{"smiles": "Cc1nc(-c2ccccc2)c(-c2ccncc2)o1", "residual activity": 92}
{"smiles": "Ic1cccc(CSc2nnc(-c3ccncc3)o2)c1", "residual activity": 14}
{"smiles": "O=C1Nc2ccc(Br)cc2/C1=C\\c1cc2c([nH]1)CCCC2", "residual activity": 110}
{"smiles": "COc1ccc(OC)c2c(=S)c3ccccc3[nH]c12", "residual activity": 94}
{"smiles": "Cc1cc2ncc(-c3ccccc3)nc2cc1C", "residual activity": 103}
{"smiles": "O=C(Nc1cccc(Nc2cc(Nc3cccc(C(F)(F)F)c3)ncn2)c1)C1CC1", "residual activity": 89}
{"smiles": "N#CCCc1ccc2c(c1)-c1[nH]c3ccc([N+](=O)[O-])cc3c1CC(=O)N2", "residual activity": 0}
